# Hits are enriched below; roughly 18% of the tested compounds scored in any of these assays.
# RORgamma inh = ROR gamma (mouse) transcription inhibition; Potency, µM (top dose mostly 53.6 µM), for the others: top-dose activity change, negative = inhibition, hits mostly inhibitors; 310,000 compounds, 5.4% hits; Drosophila S2 Gal4-RORgamma UAS-luciferase reporter, 20 h; P51450; note: potency is the fitted concentration of half-maximal effect; nearly all actives have a fitted effect of over 60% in size
# Target sequence (P51450 whole entry, looked up, the tested form may be a part): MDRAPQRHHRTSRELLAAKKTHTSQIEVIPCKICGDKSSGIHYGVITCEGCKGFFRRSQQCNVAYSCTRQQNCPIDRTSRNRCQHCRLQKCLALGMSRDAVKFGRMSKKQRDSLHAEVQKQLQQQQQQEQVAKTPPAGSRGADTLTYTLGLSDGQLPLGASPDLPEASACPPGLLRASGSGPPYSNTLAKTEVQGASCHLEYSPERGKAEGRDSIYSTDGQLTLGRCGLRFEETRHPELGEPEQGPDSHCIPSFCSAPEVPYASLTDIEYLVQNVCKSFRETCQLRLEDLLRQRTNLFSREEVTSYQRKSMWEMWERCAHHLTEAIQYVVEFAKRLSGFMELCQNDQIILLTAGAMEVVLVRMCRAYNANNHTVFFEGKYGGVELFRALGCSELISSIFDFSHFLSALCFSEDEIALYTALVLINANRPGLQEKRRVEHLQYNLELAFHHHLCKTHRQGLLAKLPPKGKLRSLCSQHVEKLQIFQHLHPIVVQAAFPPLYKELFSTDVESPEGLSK
#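 Compounds are pin-transferred onto Drosophila Schneider cells expressing a copper-inducible Gal4–ROR gamma transactivation domain fusion. After 1 hr, copper sulfate is added to 700 uM final; luciferase is read 20 hr later.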
# IL-1B inflam inh = inflammasome signaling inhibition, IL-1 beta readout; THP-1 LPS/ATP IL-1B secretion, AlphaLISA, 16 h; active compounds read low; activity change, % at 57.5 µM; 360,000 compounds, 4.7% hits; in the data active = activity change below about -50%; inconclusive = mostly about -30% to -49%
#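 THP-1 cells pretreated 1 hr with compounds (up to 57.5 uM final), then stimulated with LPS (250 ng/mL final) plus ATP (1.25 mM final); secreted IL-1B measured by AlphaLISA after 16 hr, decreased signal indicating inhibition.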
# TDP1 cell CPT = DT40-hTDP1 cell growth loss with CPT; chicken DT40 Tdp1-/-;hTDP1 cells + 20 nM CPT, ATP luminescence, 48 h; Potency, µM (top dose mostly 46.2 µM), for the others: top-dose activity change, negative = growth inhibition, usual class: inhibitors; 420,000 compounds, 12% hits; note: potency is the fitted concentration of half-maximal effect; nearly all actives have a fitted effect of over 55% in size
#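 Cell growth measured by CellTiter-Glo luminescence after a minimum 48 h, 37 C compound exposure with 20 nM CPT in Tdp1-knockout DT40 cells stably expressing hTDP1, seeded 400/well; qHTS titration format.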
# Gal4-VP16 FLuc = Gal4-VP16 reporter inhibition counter-screen. Drosophila S2 Gal4-VP16 UAS-luciferase, luminescence, 20 h. Potency, µM (top dose mostly 53.6 µM), for the others: at the highest dose activity, negative = inhibition, usual class: inhibitors. 310,000 compounds, 3.5% hits;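 note: Gal4-VP16 expression switched on by copper sulfate through the metallothionein promoter; potency is the fitted concentration of half-maximal effect; nearly all actives have a fitted effect of over 50% in size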
# LDHA inh = LDHA (human) enzyme inhibition; P00338; purified LDHA, NADH/diaphorase-resazurin fluorescence; active compounds read low; activity change, % (values are at about 110 or 230 µM); 480,000 compounds, 0.15% hits; AID 1347041; in the data active = activity change below about -30%; inconclusive = mostly about -25% to -30%;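 note: plate controls were DMSO wells for no effect and wells without enzyme for full effect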
#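 Enzyme activity of human lactate dehydrogenase 5 (2 nM; 0.06 mM NADH, 0.2 mM pyruvate, 5 min, RT) is measured via a resazurin/diaphorase fluorescence readout of residual NADH.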
# DT40 TDP1 no CPT = qHTS for Inhibitors of human tyrosyl-DNA phosphodiesterase 1 (TDP1): qHTS in cells in absence of CPT; Potency, µM (titrated, usually from 46.2 µM), without a hit: at the top dose activity change, negative = growth inhibition, hits mostly inhibitors; AID 686978, 2013; DT40 Tdp1-/- hTDP1 cells, no CPT, ATP luminescence, 48 h; 420,000 compounds, 15% hits; note: potency is the fitted concentration of half-maximal effect; nearly all actives have a fitted effect of over 55% in size
#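 A cellular qHTS used chicken DT40 cells lacking endogenous Tdp1 but carrying stably transfected human TDP1. Compounds were applied without camptothecin, and cell growth kinetics were judged by ATP-dependent luminescence after ≥48 hr.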
# An asterisk follows results filed as active; ? = inconclusive; nt = not tested or not shown. Unless noted, calls come from the whole dose curve; as a rule, active = well fitted curve in the direction sought with a large enough effect; inconclusive = small, poorly fitted or top-dose-only effect, or another doubt; inactive = no such curve, though single readings can be large; an effect the other way counts as inactive or inconclusive. Unless noted, % is set by controls: 0 for no effect and ±100 for the full control effect.
SMILES,RORgamma inh,IL-1B inflam inh,TDP1 cell CPT,Gal4-VP16 FLuc,LDHA inh,DT40 TDP1 no CPT
CCCCCCNC(=O)c1ccc(Nc2ccc(-c3ccc(C)cc3)nn2)cc1,nt,nt,nt,nt,-11,nt
O=S(=O)(c1ccc(OCC2CO2)cc1)c1ccc(OCC2CO2)cc1 (stereo unspecified),-15%,-29,1.8µM*,3%,-10,2.1µM*
Fc1ccc(/C=N/Nc2cc(N3CCOCC3)ncn2)cc1,?,-27,-25%,?,-1,-10%
COc1ccc(C(=O)C(C)Oc2ccccc2Cl)cc1 (stereo unspecified),nt,nt,nt,nt,4,nt
CS(=O)(=O)c1nc(S(=O)(=O)c2ccc(Cl)cc2)c(NCCN2CCOCC2)s1,3%,-52*,-11%,1%,-2,20%
COc1ccc(/C=N/NC(=O)c2nn(-c3ccccc3)c(=O)c3c(N)scc23)cc1,?,-20,10µM*,-13%,52,8.2µM*
COc1ccccc1C1CC(c2ccc(F)cc2)Nc2ncnn21 (stereo unspecified),-42%,6,7.3µM*,-6%,-1,21µM*
Cn1nnnc1SCCNCc1ccccc1OCc1ccc(Cl)cc1,?,-89*,?,-22%,-6,16µM*
O=C(Nc1ccc(F)cc1)Nc1nnc(SCC(=O)N2CCCCC2)s1,nt,nt,?,nt,-4,3.3µM*
CC(C)C1C(=O)N(Cc2cn(CCC3OCCCO3)nn2)CCS(=O)(=O)N1Cc1ccc(-c2ccncc2)cc1 (stereo unspecified),nt,1,?,nt,-2,?
COc1ccc(/C=N/NC(=S)SC)cc1OC,1.6µM*,67,?,3.2µM*,3,0%
O=C(CSc1nc2ccccc2s1)c1ccc(C2CCCCC2)cc1,nt,nt,nt,nt,-1,nt
CC(O)(c1ccc(F)c(F)c1)c1nc(-c2cccc(F)c2)cs1 (stereo unspecified),nt,20,?,nt,-2,?
Cc1ccc(N2CCN(C(=O)c3cc4ccccc4[nH]3)CC2)cc1,nt,nt,nt,nt,-1,nt
N#Cc1c(N)n[nH]c1CCCNC(=O)c1cc(-c2ccncc2)nc2ccccc12,nt,nt,nt,nt,8,nt
COC(=O)c1c(C)cccc1NCC(=O)NC(=O)NC(C)C,nt,nt,nt,nt,1,nt
C[C@@H]1C[C@H](C)CN(C(C(=O)O)c2cn(Cc3ccccc3)c3cc(C(=O)O)ccc23)C1 (stereo partly specified),nt,nt,nt,nt,-1,nt
CCN(Cc1ccccc1)S(=O)(=O)c1ccc2c(c1)CC(C)N2C(=O)C1CCC1 (stereo unspecified),nt,nt,?,nt,-3,18µM*
CCc1ccc(/C=C\C(=O)N2CCc3ccccc3C2)cc1,10µM*,?,-1%,?,-6,2%
CCOc1ccccc1NC(=O)CCc1ccc(-c2ccc(C)c(C)c2)o1,nt,nt,nt,nt,9,nt
Cc1ccccc1OCCC(=O)OCC(=O)Nc1ccc(N2CCOCC2)cc1,-31%,-62*,16µM*,7%,-1,?
CN1CCN(C(=O)c2ccc3c(c2)N(Cc2ccc(C(F)(F)F)cc2)C(=O)c2ccccc2S3)CC1,nt,nt,?,nt,-8,21µM*
Cc1ccc(-c2nc3ccc(Cl)cn3c2CC2CCCCC2)cc1,nt,-22,-20%,nt,-7,?
COc1cc(S(=O)(=O)Nc2cccnc2)ccc1F,-15%,6,-3%,-11%,-8,-7%
COc1ccc(/C=C/C(=O)c2ccc([N+](=O)[O-])o2)cc1OC,nt,-102*,0.58µM*,nt,4,1.2µM*
SMILES,RORgamma inh,IL-1B inflam inh,TDP1 cell CPT,Gal4-VP16 FLuc,LDHA inh,DT40 TDP1 no CPT
COc1ccc2cc(C(=O)N3CCC(C)(C(=O)NCc4ccccc4)CC3)[nH]c2c1,nt,nt,nt,nt,-10,nt
COc1ccc(-n2nnnc2C2CCN(S(=O)(=O)c3ccc(NC(C)=O)cc3)CC2)cc1,nt,nt,5.8µM*,nt,-2,4.6µM*
OC(COc1ccc2ccccc2c1Br)Cn1ccnc1 (stereo unspecified),35%,-25,?,-4%,-6,21µM*
COc1ccc2nc(SCC(=O)Nc3ccc(S(=O)(=O)N4CCCC4)cc3)c(C#N)cc2c1,-7%,0,9.2µM*,0%,4,?
CCCN1CCN(C(=O)c2noc3c2COc2ccc(C)cc2-3)CC1,-23%,4,21µM*,-2%,0,16µM*
COc1ccc(C(=O)Nc2ccc(C)c(S(=O)(=O)N3CCOCC3)c2)cc1S(=O)(=O)N1CCCC1,nt,14,21µM*,nt,-6,?
O=c1c2ccccc2c2ccccc2c(=O)n1Cc1cccnc1,11%,0,-31%,19%,-8,-9%
COc1ccc(S(=O)(=O)CC(=O)c2cc3cc(Br)ccc3oc2=O)cc1,-45%,3,?,?,10,12µM*
O=C(NCC(c1ccco1)N1CCN(c2ccccc2F)CC1)c1cccs1 (stereo unspecified),nt,-2,-27%,nt,-5,?
CCOC(=O)C1(Cc2cccc(F)c2)CCN(Cc2cnc(C)s2)CC1,11%,9,26µM*,-1%,0,23µM*
Cc1ccc(C(CC(=O)Nc2ccc(C)cc2C)N2Cc3ccccc3C2=O)cc1 (stereo unspecified),nt,nt,16µM*,nt,3,18µM*
Cc1ccc2c(c1)C1CN(C)CCC1N2C(=O)COc1ccccc1F (stereo unspecified),-1%,-12,5%,1%,-10,-21%
O=C(CSc1ncnc2ccccc12)Nc1ccc2c(c1)OCO2,37%,-65*,?,17%,-7,?
Cc1sc(N)nc1-c1ccc(NC(=O)C(C)C)cc1,nt,nt,nt,nt,11,nt
CCOCCCn1c(=N)c(C(=O)NC2CCCC2)cc2c(=O)n3cccc(C)c3nc21,nt,nt,?,nt,-1,21µM*
CCOc1ccccc1C(=O)NC(C(=O)NCc1ccccc1OC)C(C)C (stereo unspecified),16%,13,?,-3%,-2,16µM*
O=C(Nc1ccc(Br)cc1F)N1CCC2(CC1)Oc1ccccc1C(=O)N2Cc1ccccc1F,nt,nt,?,nt,-3,16µM*

# Source: PubChem BioAssay (National Center for Advancing Translational Sciences (NCATS))
